# Data: the supplement of paper PMC13380429
# How the values were obtained:
# [1] = tested on: Vero E6 infected with SARS-CoV-2; assay: morphology score (similarity to uninfected cells); higher = more like uninfected cells; settings: 24 h
# [2] = tested on: Vero E6 infected with SARS-CoV-2; assay: SARS-CoV-2 infection rate relative to infected DMSO; higher = more infection, active = 60 or less; settings: 24 h
SMILES,morphology score [1],SARS-CoV-2 infection rate [2]
CS(=O)(=O)c1ccc(-c2cnc(NCc3ccco3)n3cnnc23)cc1 (10 µM),0.197,83% (inactive)
O=S(=O)(N[C@H]1CC[C@@](c2cc(F)ccc2F)(S(=O)(=O)c2ccc(Cl)cc2)CC1)C(F)(F)F (10 µM),0.0636,104% (inactive)
CN(C)CCc1c[nH]c2ccc(CS(=O)(=O)N3CCCC3)cc12 [almotriptan] (10 µM),0.00995,110% (inactive)
O=C1NC(=S)NC(=O)C1C(=O)Nc1ccccc1 [merbarone] (10 µM),0.103,99% (inactive)
C[C@]12CC[C@@H](O)C[C@H]1CC[C@@H]1[C@@H]2CC[C@]2(C)C(=O)CC[C@@H]12 [3-alpha-hydroxy-5-beta-androstan-17-one] (10 µM),0.223,102% (inactive)
CNC[C@H](O)c1ccc(O)c(O)c1 [epinephrine] (10 µM),0.0378,104% (inactive)
CCc1ccc(C2=CC(C)(C)Sc3ccc(C#Cc4ccc(C(=O)O)cc4)cc32)cc1 (10 µM),-0.0119,111% (inactive)
COC(=O)[C@@H](N)CS [mecysteine] (10 µM),-0.052,112% (inactive)
NC(=O)Nc1cc(-c2cccc(F)c2)sc1C(=O)N[C@H]1CCCNC1 (0.833333 µM),0.11,106% (inactive)
O/N=C/c1ccc(-c2ccc(O)c(F)c2)c(Cl)c1O (10 µM),0.342,76.5% (inactive)
Cc1cc(Cn2cnc3c2C[C@@H](C(=O)O)N(C(=O)C(c2ccccc2)c2ccccc2)C3)ccc1N(C)C (10 µM),0.0919,99% (inactive)
CCCCc1nc(Cl)c(CO)n1Cc1ccc(-c2ccccc2-c2nnn[nH]2)cc1 [losartan] (10 µM),0.0837,99.5% (inactive)
CC1=C(/C=C/C(C)=C/C=C/C(C)=C/C=O)C(C)(C)CCC1 [retinaldehyde] (10 µM),-0.111,114% (inactive)
CC[C@@]1(O)C(=O)OCc2c1cc1n(c2=O)Cc2cc3ccccc3nc2-1 [camptothecin] (0.833333 µM),-0.218,114% (inactive)
COc1cc2ncnc(Nc3cccc(Cl)c3)c2cc1OC [tyrphostin-AG-1478] (10 µM),-0.318,118% (inactive)
COc1ccc(-c2cnc3c(-c4cccc5ncccc45)cnn3c2)cc1 (10 µM),0.294,100% (inactive)
COc1cc([C@@H]2c3cc4c(cc3[C@@H](O[C@@H]3O[C@@H]5CO[C@@H](c6cccs6)O[C@H]5[C@H](O)[C@H]3O)[C@H]3COC(=O)[C@H]23)OCO4)cc(OC)c1O [teniposide] (10 µM),-0.0983,111% (inactive)
COCC1(CO)C(=O)C2CCN1CC2 (stereo unspecified) (10 µM),0.212,80.5% (inactive)
O=C1NC(O)CCN1[C@@H]1O[C@H](CO)[C@@H](O)[C@H]1O (stereo partly specified) [tetrahydrouridine] (10 µM),0.167,103% (inactive)
C=CCNC(=O)c1cc([N+](=O)[O-])cc2c(=O)[nH]c(Nc3ccc(Cl)c(Cl)c3)nc12 (10 µM),-0.137,108% (inactive)
Nc1c(Br)cc(Br)cc1CN[C@H]1CC[C@H](O)CC1 [ambroxol] (10 µM),-0.155,114% (inactive)
CS(=O)(=O)c1ccc(-c2cnc(N)c(C(=O)Nc3ccccc3)n2)cc1 (10 µM),0.278,87% (inactive)
Cn1c(=O)c2[nH]cnc2n(C)c1=O [aminophylline] (10 µM),0.187,95% (inactive)
CCCCCn1cc(C(=O)NC23CC4CC(CC(C4)C2)C3)c(=O)c2cc(-c3ccccc3)ccc21 (10 µM),0.119,107% (inactive)
NC1CCN(c2nc3c(cc2F)c(=O)c(C(=O)O)cn3-c2ccc(F)cc2F)C1 (stereo unspecified) [tosufloxacin] (10 µM),-0.115,112% (inactive)
O=c1cc[nH]c(=O)[nH]1 [uracil] (10 µM),-0.002,108% (inactive)
C=CC[C@@H]1/C=C(\C)C[C@H](C)C[C@H](OC)[C@H]2O[C@@](O)(C(=O)C(=O)N3CCCC[C@H]3C(=O)O[C@H](/C(C)=C/[C@@H]3CC[C@@H](O)[C@H](OC)C3)[C@H](C)[C@@H](O)CC1=O)[C@H](C)C[C@@H]2OC [tacrolimus] (10 µM),0.199,93% (inactive)
CCc1cc2c(c(CC)n1)CCC(=O)N2Cc1ccc(-c2ccccc2-c2nnn[nH]2)cc1 (10 µM),0.264,98.5% (inactive)
